This passage reports Potency and activity change, negative = inhibition results from PubChem BioAssay AID1745847 (National Center for Advancing Translational Sciences (NCATS), 2022).

Out of some 2,100 compounds screened, about 670 (32%) were called active. Not shown: some 50% with an inconclusive outcome. The list shows a part of the results. Values without a mark were called inactive. The call rests on the fitted dose curve; in most records, active means well fitted inhibition curve with a large enough effect; inconclusive means small, poorly fitted or top-dose-only effect; inactive means no such curve, though single readings can be large or run the other way.
On the % scale 0 is the no-effect control and ±100 the full control effect; potency means the concentration at half of the fitted maximal effect.

The assay can be described thus: CMV-Luciferase Counterscreen for Inhibitors of ATXN expression. Further: nearly all actives have a fitted effect of over 55% in size. Particulars: HEK-293 CMV-luciferase reporter, luminescence, 24 h; series mostly up to 57.5 µM. (In general: The purpose of a counterscreen is to sort out artefacts and off-target activity.)
As to `Nc1nc(NCCCN2CCOCC2)nc(Nc2ccccc2F)c1[N+](=O)[O-]`, the Potency entry is “inactive”.

On to `Cc1ccc2nc(NC(=O)/C=C/c3ccc4c(c3)OCO4)sc2c1`, for which the Potency result is “inactive”.

Take `CCC1=C(CC2NCCc3ccccc32)CC2c3cc(OC)c(OC)cc3CCN2C1` (stereo unspecified): the Potency was 14.1 µM (active).

In the case of `N#CCc1nc2ccccc2c(=O)[nH]1`, the Potency result was “inactive”.

For the compound `Nc1nonc1-n1nnc(C(=O)N/N=C/c2ccccc2O)c1CN1CCCC1`, the Potency is 10 µM (active).

With `CC(=O)NC(c1cccs1)c1cc(Br)c2cccnc2c1O` (stereo unspecified), the Potency is 4.47 µM (active).

For `Cc1cc(N2CCN(c3nc(-c4ccccc4)cs3)CC2)c2ccccc2n1`, the Potency is 3.55 µM (active).

`Oc1ccc(CN2CCC(Cc3ccccc3)CC2)c2cccnc12`: the activity change, negative = inhibition is -19.8% [at 11.4 µM].

Consider `CCN(CC)c1cc(C)c2cc(NC(=O)c3ccccc3OC)ccc2n1`, for which the Potency result was “inactive”.

For `COc1ccc(-c2cc(NC=O)c3ncc(-c4cccc(C(=O)NCCN(C)C)c4)n3c2)cc1`, the Potency entry was “inactive”.

Turning to `Cc1ccc(C)n1-c1ccc(C(=O)N2CCC(C(N)=O)CC2)cc1`, the activity change, negative = inhibition is 4.95% [at 11.4 µM].

With `Cc1cccc(NC2=Nc3ccccc3N3C2=Nc2c(c(C)nn2-c2ccccc2)C3c2ccc(O)c(O)c2)c1` (stereo unspecified), the activity change, negative = inhibition is -12.9% [at 11.4 µM].

Regarding `CCC(=O)NC(c1ccc(OC)c(OC)c1)c1cc(Cl)c2cccnc2c1O` (stereo unspecified), the Potency was 1.41 µM (active).

Take `CCc1cc(-c2nnn(CCC3COCCO3)c2CC)ccc1-c1cn(CCc2c[nH]c3ccccc23)nn1` (stereo unspecified): the Potency was 4.47 µM (active).

With `CCOC(=O)c1ccc(N=c2sc(C(=O)OC)cc(=O)n2-c2ccc(C(=O)OCC)cc2)cc1`, the activity change, negative = inhibition is -3.07% [at 11.4 µM].

Consider `COc1ccc(CC(=O)Nc2nc(-c3ccc(OC)c(OC)c3)cs2)cc1OC`, for which the Potency is 3.55 µM (active).

In the case of `C(=N\NC(=Nc1ccccc1)c1ccccn1)/c1ccccn1`, the Potency result was “inactive”.

`Cc1cc(C)cc(C(=O)N(NC(=O)Nc2ccc(Cl)cc2)C(C)(C)C)c1`: the Potency is 22.4 µM (active).

For the compound `Cc1ccc(C(=O)O)cc1N1C(=O)c2cccc3c([N+](=O)[O-])ccc(c23)C1=O`, the Potency entry was “inactive”.

Turning to `CC(=O)N1c2ccc(S(=O)(=O)N3CCC(C(=O)Nc4cccc(C(F)(F)F)c4)CC3)cc2CC1C` (stereo unspecified), the Potency is 8.91 µM (active).

In the case of `Cc1cc(N2CCN(C)CC2)ccc1NC(=O)c1ccc(-c2ccc(Cl)cc2)o1`, the Potency result is “inactive”.

For the compound `CN(C)CCNc1ncnc2c1sc1nc(N3CCCC3)c3c(c12)CC(C)(C)OC3`, the Potency entry was “inactive”.

`O=C(c1ccc(F)cc1F)C1CCN(c2ccc([N+](=O)[O-])cn2)CC1`: the Potency was 4.47 µM (active).

Turning to `Cn1c(/C=C/c2ccc(Cl)cc2)c([N+](=O)[O-])c(=O)n(C)c1=O`, the Potency was 31.6 µM (active).

With `CN(C)CCNc1ncnc2c1sc1nc(N3CCOCC3)c3c(c12)CC(C)(C)SC3`, the Potency result was “inactive”.

Take `Cc1cccc(/C=N/NC(=O)c2cccc(Cl)c2)n1`: the activity change, negative = inhibition is -14.3% [at 11.4 µM].

As for `O=C(/C=C\c1ccccc1)NCC(=O)N/N=C/c1ccc(O)cc1O`, the Potency was 25.1 µM (active).

As to `CC(C)CC(=NNC(=O)c1ccncc1)c1cc(Cl)ccc1O`, the Potency is 0.282 µM (active).

Turning to `Cc1noc(C)c1CSCC(=O)Nc1nc(-c2ccc(F)c(F)c2)cs1`, the Potency is 25.1 µM (active).

For the compound `O=C(NNC1=Nc2ccccc2SC1)c1ccc(Cl)cc1`, the Potency was 1.78 µM (active).

With `C[C@@H]1CN([C@H](C)CO)S(=O)(=O)c2ccc(-c3ccc(C#N)cc3)cc2O[C@H]1CN(C)C(=O)Nc1cc(F)ccc1F`, the Potency is 12.6 µM (active).

`Cn1c(SCC(=O)Nc2cc(Cl)cc(Cl)c2)nnc1-c1ccc2nonc2c1`: the activity change, negative = inhibition is -10.7% [at 11.4 µM].

As to `O=C(C1CCC(CNS(=O)(=O)c2cccc3nsnc23)CC1)N1CC=C(c2ccccc2)CC1` (stereo unspecified), the Potency is 3.16 µM (active).

On to `O=C(N/N=C/c1cc(Cl)ccc1O)c1cccnc1`, for which the Potency was 0.631 µM (active).

Turning to `CC(C)(C)c1ccc(Oc2ccc(N)cc2)cc1`, the Potency is 3.98 µM (active).

For the compound `COc1cccc(CN(C)C(=O)CNC(=O)c2ccc(-c3ccccc3)cc2)c1OC`, the Potency was 5.01 µM (active).

As to `Cc1cc(OCc2nc(N)nc(N)c2-c2ccc(Cl)c(Cl)c2)ccc1[N+](=O)[O-]`, the Potency was 0.316 µM (active).

As to `COc1ccc(C)cc1Nc1nc(N)c2cc(OC)c(OC)cc2n1`, the activity change, negative = inhibition was -12.3% [at 11.4 µM].

With `OCCN(Cc1ccccc1)CC(O)COc1ccc(-c2ccccc2)cc1` (stereo unspecified), the Potency entry was “inactive”.

For the compound `CCc1ccc(-n2cc(-c3ccc(F)cc3)[n+]3c2SCCC3)cc1`, the Potency is 17.8 µM (active).

Regarding `Cc1ccc2[nH]c(=O)c(CN(CCCN(C)C)C(=O)Nc3cccc(Cl)c3)cc2c1`, the Potency result is “inactive”.

For the compound `Cc1ccc2nc(-c3ccccc3)nn2c1`, the Potency was 2 µM (active).

Turning to `Cc1cc(SCC(=O)NN)c2cc(Br)ccc2n1`, the Potency result is “inactive”.

`O=C1Nc2c(Br)cc(Br)c3cccc1c23`: the Potency entry was “inactive”.

Regarding `COc1cc(C#Cc2c(-c3cncn3C)n(C)c3ccc(-c4cnc(N5CCOCC5)nc4)cc23)cc(OC)c1`, the activity change, negative = inhibition is -19.7% [at 11.4 µM].

For the compound `Cc1ccc(OCCCC(=O)NNC(=O)c2ccccn2)cc1`, the Potency is 11.2 µM (active).

With `O=C(CSc1n[nH]c(-c2ccccn2)n1)Nc1ccc(F)cc1`, the Potency is 8.91 µM (active).

`Cc1cccc(N2CCN(C(=O)CC(NC(=O)c3ccccc3Cl)c3ccccc3)CC2)c1C` (stereo unspecified): the Potency was 25.1 µM (active).

Regarding `Cc1cc(C)c2c(CC(=O)Nc3ccc(Cl)cn3)coc2c1`, the activity change, negative = inhibition is 21.1% [at 11.4 µM].

Turning to `O=C(N/N=C\c1c(O)ccc2ccccc12)c1ccc(Cn2cccn2)o1`, the Potency was 0.891 µM (active).

On to `Cc1cccc2sc(N(CCCN(C)C)C(=O)c3ccco3)nc12`, for which the Potency entry is “inactive”.

Consider `Cc1ccc(-c2cn(-c3ccc(OC(F)F)cc3)c3[n+]2CCCCC3)cc1`, for which the Potency is 12.6 µM (active).

As for `CN(C)c1ccc2c(c1)OC(N)=C(C#N)C2c1cccc(F)c1` (stereo unspecified), the Potency entry was “inactive”.

`CN(C)CCNC(=O)c1cccc2nc3cccc(F)c3nc12`: the Potency was 10 µM (active).

For the compound `Cc1cc(C)n(-c2nc(Nc3ccccc3C(F)(F)F)nc(-n3nc(C)cc3C)n2)n1`, the Potency was 1.78 µM (active).

Consider `OC[C@@H]1CN(Cc2ccc(-c3ccccc3)cc2)C[C@H](n2cnc3c(Nc4ccccc4)ncnc32)O1`, for which the Potency was 12.6 µM (active).
